Several values for one entry are separate records, joined by “and”; a condition that tells them apart may be missing. Equal values may be shown once. The whole screen tested about 260,000 compounds, of which about 1,500 (0.58%) were called active. About 5% were inconclusive and are not listed.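 The calls were made as follows: active = inhibition above a set limit at one or more doses, reproduced on every date tested; inconclusive = results disagree between test dates, or hit never tested in dose response; inactive = the rest.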 The list is a sample of the results. Results with a measured potency or affinity are listed apart.
What follows are compounds tested against Virion infectivity factor (Human immunodeficiency virus type 1 group M subtype B (isolate BH10)) + Virion infectivity factor (Human immunodeficiency virus type 1 group M subtype B (isolate BRU/LAI)) + Virion infectivity factor (Human immunodeficiency virus type 1 group M subtype B (isolate PCV12)) + Virion infectivity factor (Human immunodeficiency virus type 1 group M subtype B (isolate HXB2)) + DNA dC->dU-editing enzyme APOBEC-3G (Homo sapiens) (UniProt P69720+P69721+P69722+P69723+Q9HC16) (assay: HIV-1 Vif–A3G interaction blockers – biochemical, TR-FRET, GST-Vif 1-94, biotin-A3G peptide, dose response retest, primary screen (AID 1117319;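 also: Vif residues 1-94 fused to GST binding biotinylated APOBEC3G peptide 110-148; 0% = full assay without inhibitor and 100% = GST in place of GST-Vif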)). Details: TR-FRET GST-Vif / biotin-A3G peptide binding; hits give high values.

inhibition, inactive:
O=C(CSc1nnc(CCCO)n1-c1ccccc1)Nc1nccs1 -0.69%
CCOc1cc(CNCCO)cc(Br)c1OCc1ccc(Cl)cc1 -0.39%
Nc1cc(=O)nc(SCC(=O)Nc2ccccc2Cl)n1-c1ccccc1 -1.2%
Cc1ncsc1CCSc1nc2ccccc2c(=O)n1C -1.02%
COc1cc(OC)cc(C(=O)Nc2cccnc2)c1 7.36%
COc1ccc(S(=O)CC(=O)Nc2ccccc2Cl)cc1 (stereo not given) -2.59%
CCN(CC)c1ccc(C=Nc2cc(C)cc(C)c2)c(O)c1 9.03%
CCN(CC)c1ccc(C=Nc2ccc(C#N)cc2)c(O)c1 -0.77%
CCN(CC)c1ccc(C=Nc2ccccc2)c(O)c1 29.3%
CCN(CC)c1ccc(C=Nc2ccccc2C)c(O)c1 -5.2%
COc1nnc(-c2ccc(C)c(S(=O)(=O)NC(C)C)c2)c2ccccc12 -9.93%
COc1ccc(C2=NC(CO)(CO)CO2)cc1 -8.98%
O=C(Nc1ccc(S(=O)(=O)N2CCCC2)cc1)c1cc(=O)c2ccccc2o1 -4.62%
CN(C)CC(=O)N1c2ccccc2Sc2ccc(Cl)cc21 3.03%
O=C(CN1CCCc2ccccc21)NCCc1ccc(Cl)cc1 32.1%
COc1ccc(CCNC(=O)CN2CCOc3ccccc32)cc1OC 2.79%
NC1=CC(=O)C(=O)c2ccccc21 6.05%
O=C1C=C(Nc2ccccc2)c2ccccc2C1=O 2.25%
COc1cc(NC(=O)CS(=O)(=O)c2ccccc2)cc(OC)c1OC -4.34%
COc1cc(-c2nnc(NC(=O)CS(=O)(=O)c3ccc(C)cc3)o2)cc(OC)c1OC -0.69%
O=[N+]([O-])c1cccnc1N1CCN(c2ccc(F)cc2)CC1 -1.42%
COCCCC1CCN(Cc2cn[nH]c2-c2cc(OC)c(OC)c(OC)c2)CC1 -14.3%
O=C(O)c1cccc(N/N=C/c2ccc(-c3ccccc3)cc2)c1 6.67%
CSc1ccc(/C=N/Nc2ccc(Cl)c(C(=O)O)c2)cc1 14.3%
COC(=O)c1ccc(COc2ccccc2/C=N/Nc2cccc(C(=O)O)c2)cc1 9.8%
O=C(O)c1cccc(N/N=C/c2ccc(OC(F)(F)F)cc2)c1 0.25%
CN(C)S(=O)(=O)N1CCc2ccccc21 28.1%
Cc1cc(OCCn2cnc3ccccc3c2=O)ccc1[N+](=O)[O-] 3.47%
COc1ccc(S(=O)(=O)/N=C2/C=CC(=O)C(C)=C2C)cc1 9.79%
O=S(=O)(N=C1C=CC(=NS(=O)(=O)c2ccccc2)c2ccccc21)c1ccccc1 14.1%
CCc1ccc(S(=O)(=O)ON2C(=O)c3ccccc3C2=O)cc1 5.83%
CCc1ccc(S(=O)(=O)/N=C2\C=C(NS(=O)(=O)c3ccccc3)C(=O)c3ccccc32)cc1 16%
Cc1ccc(CNC(=O)CSc2nc(N3CCCCC3)nc(N3CCCCC3)n2)cc1 4.78%
COc1ccc(Nc2nc(OC)nc(N3CCOCC3)n2)cc1 -3.38%
CC1=C(C(=O)OC2CCCCC2)C(c2cccs2)n2c(nc3ccccc32)N1 (stereo not given) -7.41%
CN1CCc2cc3c(c4c2[C@H]1[C@H](O)c1ccccc1-4)OCO3 9.65%
CN1CCc2ccccc2C1C1CCNCC1 (stereo not given) 25.2%
CCN(CC)CCn1c2c(c(SCC(=O)NCc3ccccc3)nc1=O)CCCC2 6.08%
O=C(NCCCN1CCN(CCCNC(=O)c2cccc([N+](=O)[O-])c2)CC1)c1cccc([N+](=O)[O-])c1 1.34%
Cc1nn(C)cc1/C=N/NC(=S)Nc1ccccc1 0.96%
C/C(N)=C(/C#N)C(=O)CSc1n[nH]c(-c2ccccc2Br)n1 10.4% and -7.5%
CCOC(=O)c1ccccc1NC(=O)[C@@H]1CCCN1C(=O)OC(C)(C)C 3.12%
CCN1C(=O)c2ccc(C(=O)NCc3ccc4c(c3)OCO4)cc2C1=O -10.4%
Cc1cc(C(F)(F)F)n2ncc(C(=O)O)c2n1 -3.78%
Cc1cc(C(F)(F)F)n2nc(C)c(-c3ccc(Cl)cc3)c2n1 -0.47%
CC(C)(C)C1=NN=C2c3ccccc3C(=O)C21 (stereo not given) 6.1%
COCOCCn1cc(CN2CCS(=O)(=O)N(Cc3ccc(-c4ccc(Cl)cc4)cc3)C(C)C2=O)nn1 (stereo not given) 1.6%
Cc1cc(C(=O)CC#N)c(C)n1-c1c(C)n(C)n(-c2ccccc2)c1=O 3.73%
CCOC(=O)c1cc(C)n(-c2c(C)n(C)n(-c3ccccc3)c2=O)c1C 2.99%
Cc1onc(-c2ccccc2Cl)c1C(=O)O/N=C(\N)c1ccccc1 -3.35%
COc1ccc2c(=O)c3c(=O)n(Cc4ccco4)c(-c4ccc(C)cc4)nc3oc2c1 -32.5%
COc1ccc2c(=O)c3c(=O)n(Cc4ccco4)c(-c4ccco4)nc3oc2c1 6.47%
COc1ccc2c(=O)c3c(=O)n(Cc4ccco4)c(-c4ccccc4)nc3oc2c1 -5.44%
COc1ccc2c(=O)c3c(=O)n(Cc4ccco4)c(C(C)C)nc3oc2c1 -5.33%
O=C(O)CCS(=O)(=O)Cc1ccccc1Cl 3.96%
CC(C)OC(=O)C1C(=O)CC(C)(O)C(C(=O)OC(C)C)C1c1ccccc1 (stereo not given) -5.49%
O=C(N/N=C/c1c[nH]c2ccccc12)c1ccc([N+](=O)[O-])cc1Cl 2.78%
CCCCC(=O)NC(=S)Nc1ccccc1N1CCCCC1 1.96%
Cc1nc(SCC(=O)c2ccc(F)c(F)c2)[nH]c(=O)c1Oc1ccc(F)cc1 -1.47%
COc1cc(C2C(C(=O)c3ccc(C)o3)=C(O)C(=O)N2c2cc(C)on2)cc(Br)c1O (stereo not given) 19.3%
Cc1cc(N2C(=O)C(O)=C(C(=O)c3ccco3)C2c2ccc(O)cc2)no1 (stereo not given) -5.88%
COC(=O)c1ccc(COc2nc(C)cc(C)c2C#N)o1 2.74%
CCN(CC)S(=O)(=O)c1ccc(N2CCOCC2)c(NC(=O)CCC2CCCCC2)c1 -9.59%
Cc1occc1-c1nnc(SCC(=O)N2CCN(c3ccc(F)cc3)CC2)n1C 8.11%
CCn1c(SCC(=O)N2CCN(c3ccccc3)CC2)nnc1-c1ccoc1C 7.37%
O=C(CCSc1ccccc1)N1CCN(c2ccccc2)CC1 -3.65%
O=C(c1ccccc1C(=O)N1CCN(c2ccccc2)CC1)N1CCN(c2ccccc2)CC1 3.97%
COc1ccc(N2CCN(C(=O)CSc3ccccc3)CC2)cc1 30.3%
O=C(O)c1ccccc1C(=O)N1CCN(c2ccccc2)CC1 3.73%
CCc1nn2c(=O)cc(COc3ccc(/C=C4\C(=N)N5N=C(CC(C)C)SC5=NC4=O)cc3)nc2s1 9.59%
COc1ccc(OC)c(C2C(C(=O)c3cccs3)=C(O)C(=O)N2CCN(C)C)c1 (stereo not given) 0.56%
CN1CCN(CCCNC(=O)c2ccc(/C=C3/Sc4ccccc4N(Cc4cccc(Cl)c4)C3=O)cc2)CC1 2.32%
O=C(C1=C[C@H](c2ccc(Br)cc2)C[C@H](OCc2ccc(CO)cc2)O1)N1CCOCC1 15.5%
Clc1ncc2[nH]cnc2n1 1.24%
COc1cccc(NC2CC(=O)N(CCc3ccccc3)C2=O)c1 (stereo not given) 1.52%
COc1ccc(NC2CC(=O)N(CCc3ccccc3)C2=O)cc1 (stereo not given) 25.7%
O=C(/C=C/c1ccc(F)cc1)c1cc(Br)ccc1O -1.23%
O=C(/C=C/c1ccccc1)c1cc(Br)ccc(=O)c1O 24.6%
O=C(/C=C/c1ccc2c(c1)OCO2)c1ccc(O)cc1O 8.42%
Cc1ccc(C(=O)C=Cc2ccc3c(c2)OCO3)c(C)c1 0.22%
COC(=O)/C=C/c1ccc2c(c1)OCO2 4.78%
Nc1ccccc1C(=O)/C=C/c1ccc2c(c1)OCO2 3.13%
COC(=O)c1ccccc1NC(=O)CSc1nnc(COc2cccc(OC)c2)n1C 0.63%
COc1ccc(CNC(=O)CSc2ncnc3ccccc23)cc1OC -8.65%
COc1ccc(N2CCN(CC(=O)Nc3ccc(SC(F)F)cc3)CC2)cc1 27.3%
N#Cc1c(NC(=S)NC(=O)Cc2cccs2)sc2c1CCCCC2 12.2%
COc1ccccc1N1CCN(C(=O)COc2ccc(S(=O)(=O)NC(C)C)cc2)CC1 0.75%
CN1CCC(N(C)C(=O)COc2ccccc2Cl)CC1 -7.89%
O=C(O)COc1ccccc1-c1ccccc1 -0.72%
N#Cc1ccc(C(=O)NC2CCCc3ccccc32)cc1 (stereo not given) 5.64%
Cc1cn([C@H]2C[C@H](O)[C@@H](CNCc3ccc(F)c(N4CCOCC4)c3)O2)c(=O)[nH]c1=O -0.24%
CC(=O)Nc1ccccc1NC(=O)COc1cccc2ccccc12 -3.58%
COc1ccc(CCN=Cc2c(C)[nH]n(-c3ccc([N+](=O)[O-])cc3)c2=O)cc1OC 3.12%
CC(=O)Nc1ccc(S(=O)(=O)Nc2cccc(-n3cnnn3)c2)cc1 -3.6%
Cc1ccc(S(=O)(=O)Nc2cccc(-n3cnnn3)c2)cc1 -12.1%

Reference: PubChem BioAssay AID1117319 (Southern Research Institute, 2015)
